Data taken from paper PMC4336329 (PLoS ONE, 2015).
About 14,000 (4.5%) of roughly 310,000 compounds showed an effect of 50% or more. The effect is printed as a negative number. The full list was thinned out, with strong results kept by preference.

Molecular target: human ether-à-go-go-related gene (hERG) potassium channel (human, UniProt Q12809)
Test: primary screen, population patch clamp on CHO cells stably expressing hERG; higher = less effect of the substance
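Note: peak tail current of the secondary pulse compared with the same well before compound.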

Sequence of human ether-à-go-go-related gene (hERG) potassium channel (Q12809 whole entry, looked up): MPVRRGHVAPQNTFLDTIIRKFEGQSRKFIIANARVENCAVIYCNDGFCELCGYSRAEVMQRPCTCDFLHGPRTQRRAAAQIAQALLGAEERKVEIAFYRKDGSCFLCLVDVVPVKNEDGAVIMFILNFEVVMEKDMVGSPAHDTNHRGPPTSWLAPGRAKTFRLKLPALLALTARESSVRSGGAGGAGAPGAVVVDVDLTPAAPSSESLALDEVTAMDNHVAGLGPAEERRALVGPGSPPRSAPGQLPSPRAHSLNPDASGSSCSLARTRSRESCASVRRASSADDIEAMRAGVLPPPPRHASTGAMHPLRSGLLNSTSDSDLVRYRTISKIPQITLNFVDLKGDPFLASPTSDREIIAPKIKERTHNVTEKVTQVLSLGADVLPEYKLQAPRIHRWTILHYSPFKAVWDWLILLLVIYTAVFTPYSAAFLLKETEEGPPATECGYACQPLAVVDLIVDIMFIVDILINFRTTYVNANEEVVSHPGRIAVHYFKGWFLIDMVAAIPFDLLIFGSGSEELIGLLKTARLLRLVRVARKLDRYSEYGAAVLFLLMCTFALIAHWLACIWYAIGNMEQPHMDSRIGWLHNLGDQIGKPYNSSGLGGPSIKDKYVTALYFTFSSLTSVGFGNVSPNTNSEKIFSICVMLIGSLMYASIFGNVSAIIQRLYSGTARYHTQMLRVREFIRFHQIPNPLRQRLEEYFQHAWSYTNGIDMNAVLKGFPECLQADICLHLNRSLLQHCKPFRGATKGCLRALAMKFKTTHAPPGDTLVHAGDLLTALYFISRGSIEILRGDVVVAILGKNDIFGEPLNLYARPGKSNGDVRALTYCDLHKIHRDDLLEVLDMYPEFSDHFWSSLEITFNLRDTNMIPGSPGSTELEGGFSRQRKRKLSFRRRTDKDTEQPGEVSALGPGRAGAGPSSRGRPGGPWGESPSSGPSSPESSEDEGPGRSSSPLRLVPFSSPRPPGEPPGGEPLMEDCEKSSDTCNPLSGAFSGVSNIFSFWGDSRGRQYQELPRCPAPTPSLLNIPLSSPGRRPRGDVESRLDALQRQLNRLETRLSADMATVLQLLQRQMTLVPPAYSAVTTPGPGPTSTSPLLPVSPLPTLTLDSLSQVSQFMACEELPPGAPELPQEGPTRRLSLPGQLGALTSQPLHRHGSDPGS

SMILES	hERG current change (%, negative = inhibition) at 10uM
Cc1cccc(NC(=O)CN(C)S(=O)(=O)c2ccc(-c3ccc(=O)[nH]n3)s2)c1C	-19.9%
CC(C)CCN1CCN(Cc2cccn2-c2ccccn2)CC1CCO (stereo not drawn)	-75.5%
COc1ccccc1CN(CC(=O)NCc1ccc2c(c1)OCO2)C(=O)c1csnn1	-34.2%
Cc1cccc(C)c1NC(=O)C(=O)NCCOc1ccc(Cl)cc1	-26%
Cc1ccc(NC(=O)N/C=C/c2ccco2)cc1C	-1.57%
Cc1cc(=O)oc2cc(OCC(=O)OCc3nnc(-c4ccccc4)o3)ccc12	14.3%
CCOc1cccc(N2CCN(CCNC(=O)Nc3ccc(C)cc3)CC2)c1C	-57%
COc1ccccc1CN(C)C(=O)c1ccc(S(=O)(=O)NCc2ccco2)cc1	-14.9%
COCCCNC(=O)CCc1nc(-c2ccccc2)no1	9.36%
Cc1nc(C)n(CCNC(=O)c2ccco2)n1	27%
NS(=O)(=O)c1ccc2nc(NC(=O)Nc3ccc(F)cc3)sc2c1	6.61%
Cc1c(CCC(=O)O)c(=O)oc2cc3occ(-c4ccccc4)c3cc12	-27.8%
O=C(CCCc1ccccc1)N1CCN(C2CCCCC2)CC1	-70.8%
CCOC(=O)c1cc(-c2ccccc2)nn1CC1CC(c2cccnc2)=NO1 (stereo not drawn)	3.47%
Cc1ccc(C(=O)NCCN2C3=NC[C@H](Cc4ccc(O)cc4)N3C[C@H]2Cc2ccc(O)cc2)cc1Br	-51.7%
CCOc1ccc(C2CC(c3ccc(CC)cc3)Nc3nc(N)nn32)cc1 (stereo not drawn)	1.96%
CCOC(=O)c1[nH]cnc1C(=O)N[C@@H](C)c1ccccc1	-5.33%
COc1ccc(C(=O)N2CCN(c3ccccc3OC)CC2)cc1	21%
c1ccc(CN2CCC(Nc3nc(-c4cccs4)nc4ccccc34)CC2)cc1	-59.9%
COc1cc(S(=O)(=O)N(Cc2cccnc2)Cc2cccc(OC)c2OC)ccc1-n1cnnn1	-46.5%
CCNCCOC(c1ccccc1)c1ccccc1.Cl	-31.8%
Cc1cc(C)c(S(=O)(=O)NCC2CCC(C(=O)NCc3ccc4c(c3)OCO4)CC2)c(C)c1 (stereo not drawn)	-1.15%
COc1ccc(CN2CCOCCOCCN(Cc3ccc(OC)cc3)CCOCCOCC2)cc1	-77.3%

SMILES	hERG current change (%, negative = inhibition) at 10uM
O=C(NCc1ccncc1)/C(=N/O)c1ccccc1	18.7%
CC(=O)n1cc([C@@H]2C=C(C(=O)N3CCN(C)CC3)O[C@H](OCc3ccc(CO)cc3)C2)c2ccccc21	-41.7%
COc1ccc(-c2cc3c(=O)n(CC(=O)NCCCc4ccccc4)ncn3n2)cc1	7.35%
CCN(c1ccccc1)S(=O)(=O)c1ccc(Cl)c(C(=O)N(CC2CCCO2)C2CCS(=O)(=O)C2)c1 (stereo not drawn)	-5.04%
CCn1cc(-c2cc(C(F)(F)F)n3nc(C(=O)O)cc3n2)c(C)n1	-8.81%
Cn1cnnc1SCC(=O)Nc1cc(S(=O)(=O)N2CCCCCC2)ccc1Cl	-17.8%
CCOC(=O)N1CCN(C(=O)c2ccc(C)c(S(=O)(=O)N3CCCCC3)c2)CC1	-46%
Cc1cccc(C(=O)NC2CCN(S(=O)(=O)c3ccccc3)CC2)c1	3.41%
O=C(Nc1nnc(-c2ccccc2F)s1)Nc1ccccc1F	23.3%
Oc1ccc2ccccc2c1C=Nc1ccc(N2CCOCC2)cc1	3.04%
O=C1C2CCCN2C(=O)N1CCN1CCN(c2ccccc2)CC1 (stereo not drawn)	-8%
CCC1CCCCN1c1nc2c(C=O)c(C)nn2c2ccccc12 (stereo not drawn)	-12%
O=c1oc2ccccc2cc1N1CCOCC1	-7.08%
Cn1c(SCC(=O)NCc2ccccc2)nc2c([nH]c3ccccc32)c1=O	8.94%
Cc1nc2sc(C)c(C)c2c(=O)[nH]1	13.7%
COc1ccc(CN(CC(=O)NCCc2ccccc2)C(=O)CCC(=O)Nc2ccccn2)cc1	-27.1%
CC(=O)c1c(O)cc(C)oc1=O	25.5%
OCCCNc1nccc(-c2cc(Nc3cccc(Cl)c3)ncn2)n1	9.69%
CCSc1sccc1C1C(C#N)=C(N)N(c2cccnc2)C2=C1C(=O)CC(C)(C)C2 (stereo not drawn)	-50.4%
Cc1c(NC(=S)N/N=C/C=C/c2ccccc2)c(=O)n(-c2ccccc2)n1C	11.2%
CCOC(=O)C1(Cc2cccc(OC)c2)CCN(Cc2cnc(C)s2)CC1	-12.2%
CC(NC(=O)c1ccc([N+](=O)[O-])cc1Cl)C1CC2CCC1C2 (stereo not drawn)	-58.2%
